Experimental data from PubChem BioAssay (NCATS).
Inconclusive results are not listed. Where a call stands in place of a potency, no number is given. The source made the active and inactive calls. Unless noted, calls come from the whole dose curve; as a rule, active = well fitted curve in the direction sought with a large enough effect; inconclusive = small, poorly fitted or top-dose-only effect, or another doubt; inactive = no such curve, though single readings can be large; an effect the other way counts as inactive or inconclusive.

Columns and labels:
[1] = High Content Imaging Cell-Based qHTS for Inhibitors of the mTORC1 Signaling Pathway in MEF (Tsc2-/-, p53-/-) Cells (AID 2666);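 note: percent of cells scored positive for phospho-rpS6 Ser235/236 immunostaining by imaging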
In short: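 Tsc2-/-, p53-/- MEFs (empty-vector stable) grown in DMEM + 10% FBS were exposed to compounds for 24 hrs at 37 degree Celsius, fixed, and stained with Alexa-488 anti-phospho-rpS6 Ser235/236 plus Hoechst. Imaging gave the percentage of positive cells per well.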

[2] = Cytometry Cell-Based qHTS for Inhibitors of the mTORC1 Signaling Pathway in MEF cells (AID 2668); note: potency is the fitted concentration of half-maximal effect
In short: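 Tsc2-/-, p53-/- MEFs re-expressing WT Tsc2; cpd 24 hrs, 37 degree Celsius; PFA fix, Alexa-488 p-rpS6 (Ser235/236) Ab 2 hrs RT, PI counterstain; Acumen 488nm scan; p-S6/PI ratio → % positive cells; PI count = viability.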

[3] = target: Ubiquitin carboxyl-terminal hydrolase 2 (Homo sapiens) (UniProt O75604); experiment: qHTS Validation Assay for Inhibitors of Ubiquitin-specific Protease USP2a Using CHOP2 as the Reporter (AID 463106)
In short: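 Readout was coupled fluorescence (Ex 485/Em 531 nm), read 60 min after adding 25 nM final Ub-CHOP2 and 25 nM reporter substrate. Beforehand, 10 nM final USP2 core had 30 min at RT with compound in pH 8.0 buffer. Curves were fitted after normalization to NEM and flagged for artifacts using time-zero reads.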

[4] = target: Tumor susceptibility gene 101 protein (Homo sapiens) (UniProt Q99816); experiment: qHTS Validation Assay for Iinhibitors of HIV-1 Budding by Blocking the Interaction of PTAP/TSG101 (AID 485342; calls by dose curve)
In short: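 Binding of a FITC-tagged PTAP-motif peptide (50 nM) to the Tsg101 binding domain (10 uM) is monitored by fluorescence polarization. Compounds are pin-delivered before peptide addition, and incubation runs 20 min at room temperature.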

[5] = target: Beta-2 adrenergic receptor (Homo sapiens) (UniProt P07550); experiment: qHTS validation assay of beta-arrestin-biased ligands of beta2-adrenergic receptor (AID 485366)
In short: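 Agonist activity is measured as luciferase luminescence downstream of beta-arrestin recruitment to recombinant beta2-AR in Tango cells. Exposure lasts 18 hr at 37 degrees C, and curves are categorized by r2, response size and activity.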

[6] = target: ATP-dependent 6-phosphofructokinase (Trypanosoma brucei brucei) (UniProt O15648); experiment: qHTS Validation Assay to Find Inhibitors of T. brucei phosphofructokinase (AID 485368)
In short: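 Inhibition derived from concentration-response curves of luminescence, ranked by r2, response size and curve class; the underlying reaction used 1.25 nM PFK, 0.1 mM ATP and 0.5 mM F6P, 45 min, room temperature.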

[7] = Cytometric Cell-Based qHTS for Inhibitors of the mTORC1 Signaling Pathway in MEF (Tsc2-/-, p53-/-) Cells (AID 2660);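 note: Tsc2 and p53 null MEFs carrying empty vector with compound for 24 h; percent of cells above a phospho-rpS6 to PI ratio cutoff in each well; series mostly up to about 38 µM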
In short: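 Readout: Alexa-488 phospho-rpS6 (Ser235/236) intensity divided by PI intensity, thresholded against 7.5 nM rapamycin wells and reported as % positive cells. PI cell count served as the viability measure. Compound exposure was 24 hrs at 37 degree Celsius.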

[8] = High Content Imaging Cell-Based qHTS for Inhibitors of the mTORC1 Signaling Pathway in MEF Cells (AID 2667); note: potency is the fitted concentration of half-maximal effect
In short: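 Tsc2-/-, p53-/- MEFs stably re-expressing WT Tsc2, grown in DMEM + 10% FBS, were treated with compounds for 24 hrs at 37 degree Celsius, fixed, and stained with Alexa-488 phospho-rpS6 Ser235/236 antibody plus Hoechst; results given as % positive cells.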

[9] = qHTS Validation Assay to Find Inhibitors of Chronic Active B-Cell Receptor Signaling (AID 485345; active = well fitted curve in the direction sought with a large enough effect in the main read-out, with a control signal flat, not every such curve was filed as active)
In short: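 Read-out: ratio of filter-corrected green (IkappaBalpha fusion) to red (native) luciferase signal in doxycycline-induced TMD8 cells after 4 h at 37C. Titration spanned 46 uM–3 nM; Data were normalised to basal cells and 10 uM MG-132 wells.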

[10] = target: DNA polymerase III PolC-type (Bacillus subtilis (strain 168)) (UniProt P13267); experiment: qHTS Validation Assay for the Inhibitors of DNA Replication in Gram-Positive Bacteria (AID 485295);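 note: reconstituted holoenzyme with PolC plus beta clamp SSB and primase; PicoGreen fluorescence of double-stranded DNA made on primed circular M13 template; series mostly up to about 57 µM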
In short: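 First, compound is mixed with the reconstituted replication complex and held at room temperature. Next, circular single-stranded M13Gori with nucleotides starts synthesis. Finally, PicoGreen in EDTA halts the reaction and stains double-stranded product for fluorescence reading.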

Chain of Ubiquitin carboxyl-terminal hydrolase 2 (Homo sapiens) (O75604 whole entry, looked up): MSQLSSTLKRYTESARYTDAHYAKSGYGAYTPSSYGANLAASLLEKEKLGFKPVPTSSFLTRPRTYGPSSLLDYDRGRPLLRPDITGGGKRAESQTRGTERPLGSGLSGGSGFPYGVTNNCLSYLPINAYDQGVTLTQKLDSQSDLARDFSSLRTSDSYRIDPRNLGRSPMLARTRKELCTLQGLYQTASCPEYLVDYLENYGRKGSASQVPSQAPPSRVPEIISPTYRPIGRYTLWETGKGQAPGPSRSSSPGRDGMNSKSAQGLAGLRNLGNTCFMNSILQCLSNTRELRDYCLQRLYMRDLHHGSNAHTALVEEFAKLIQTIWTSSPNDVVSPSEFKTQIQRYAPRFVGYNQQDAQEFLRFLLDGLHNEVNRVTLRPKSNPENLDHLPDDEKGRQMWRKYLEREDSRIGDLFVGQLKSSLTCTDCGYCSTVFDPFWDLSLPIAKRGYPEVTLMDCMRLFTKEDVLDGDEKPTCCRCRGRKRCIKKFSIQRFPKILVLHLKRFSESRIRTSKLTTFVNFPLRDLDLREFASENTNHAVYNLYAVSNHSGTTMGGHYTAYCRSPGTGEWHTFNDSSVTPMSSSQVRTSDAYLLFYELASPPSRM
Chain of Beta-2 adrenergic receptor (Homo sapiens) (P07550 whole entry, looked up): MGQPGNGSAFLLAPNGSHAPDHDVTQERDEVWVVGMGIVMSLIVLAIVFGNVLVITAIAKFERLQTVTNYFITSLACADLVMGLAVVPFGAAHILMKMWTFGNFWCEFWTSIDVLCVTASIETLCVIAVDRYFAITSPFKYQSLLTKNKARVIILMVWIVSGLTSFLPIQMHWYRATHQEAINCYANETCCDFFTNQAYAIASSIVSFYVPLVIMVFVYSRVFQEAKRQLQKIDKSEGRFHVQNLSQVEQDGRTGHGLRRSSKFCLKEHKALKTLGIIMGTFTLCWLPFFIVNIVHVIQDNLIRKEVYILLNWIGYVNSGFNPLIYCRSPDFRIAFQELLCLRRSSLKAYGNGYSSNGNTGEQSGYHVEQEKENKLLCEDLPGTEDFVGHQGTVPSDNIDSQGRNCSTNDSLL
Chain of ATP-dependent 6-phosphofructokinase (Trypanosoma brucei brucei) (O15648 whole entry, looked up): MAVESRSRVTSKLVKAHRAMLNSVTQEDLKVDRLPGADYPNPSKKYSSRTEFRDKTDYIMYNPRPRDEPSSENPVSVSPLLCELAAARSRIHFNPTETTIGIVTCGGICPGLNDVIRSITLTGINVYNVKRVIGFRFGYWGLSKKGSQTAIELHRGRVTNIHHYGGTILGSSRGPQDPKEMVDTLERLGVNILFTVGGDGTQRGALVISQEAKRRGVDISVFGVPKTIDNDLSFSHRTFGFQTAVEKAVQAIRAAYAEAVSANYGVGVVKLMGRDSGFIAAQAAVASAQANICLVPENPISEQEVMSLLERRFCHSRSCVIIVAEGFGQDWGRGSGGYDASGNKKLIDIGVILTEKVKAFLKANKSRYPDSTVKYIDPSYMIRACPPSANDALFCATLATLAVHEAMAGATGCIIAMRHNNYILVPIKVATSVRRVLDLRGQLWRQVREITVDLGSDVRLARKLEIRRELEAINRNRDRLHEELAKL
Chain of Tumor susceptibility gene 101 protein (Homo sapiens) (Q99816 whole entry, looked up, the tested form may be a part): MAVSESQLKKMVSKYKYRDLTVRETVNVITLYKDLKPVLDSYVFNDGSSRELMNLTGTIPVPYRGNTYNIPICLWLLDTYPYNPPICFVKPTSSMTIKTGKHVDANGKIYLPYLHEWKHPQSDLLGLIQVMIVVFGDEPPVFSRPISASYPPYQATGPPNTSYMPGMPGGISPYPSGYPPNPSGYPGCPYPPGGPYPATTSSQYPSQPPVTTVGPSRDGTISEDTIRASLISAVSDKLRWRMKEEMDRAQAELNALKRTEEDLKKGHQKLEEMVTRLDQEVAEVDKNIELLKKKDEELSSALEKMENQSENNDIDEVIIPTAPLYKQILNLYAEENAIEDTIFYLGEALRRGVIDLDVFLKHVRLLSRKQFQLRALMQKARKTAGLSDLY
Chain of DNA polymerase III PolC-type (Bacillus subtilis (strain 168)) (P13267 whole entry, looked up): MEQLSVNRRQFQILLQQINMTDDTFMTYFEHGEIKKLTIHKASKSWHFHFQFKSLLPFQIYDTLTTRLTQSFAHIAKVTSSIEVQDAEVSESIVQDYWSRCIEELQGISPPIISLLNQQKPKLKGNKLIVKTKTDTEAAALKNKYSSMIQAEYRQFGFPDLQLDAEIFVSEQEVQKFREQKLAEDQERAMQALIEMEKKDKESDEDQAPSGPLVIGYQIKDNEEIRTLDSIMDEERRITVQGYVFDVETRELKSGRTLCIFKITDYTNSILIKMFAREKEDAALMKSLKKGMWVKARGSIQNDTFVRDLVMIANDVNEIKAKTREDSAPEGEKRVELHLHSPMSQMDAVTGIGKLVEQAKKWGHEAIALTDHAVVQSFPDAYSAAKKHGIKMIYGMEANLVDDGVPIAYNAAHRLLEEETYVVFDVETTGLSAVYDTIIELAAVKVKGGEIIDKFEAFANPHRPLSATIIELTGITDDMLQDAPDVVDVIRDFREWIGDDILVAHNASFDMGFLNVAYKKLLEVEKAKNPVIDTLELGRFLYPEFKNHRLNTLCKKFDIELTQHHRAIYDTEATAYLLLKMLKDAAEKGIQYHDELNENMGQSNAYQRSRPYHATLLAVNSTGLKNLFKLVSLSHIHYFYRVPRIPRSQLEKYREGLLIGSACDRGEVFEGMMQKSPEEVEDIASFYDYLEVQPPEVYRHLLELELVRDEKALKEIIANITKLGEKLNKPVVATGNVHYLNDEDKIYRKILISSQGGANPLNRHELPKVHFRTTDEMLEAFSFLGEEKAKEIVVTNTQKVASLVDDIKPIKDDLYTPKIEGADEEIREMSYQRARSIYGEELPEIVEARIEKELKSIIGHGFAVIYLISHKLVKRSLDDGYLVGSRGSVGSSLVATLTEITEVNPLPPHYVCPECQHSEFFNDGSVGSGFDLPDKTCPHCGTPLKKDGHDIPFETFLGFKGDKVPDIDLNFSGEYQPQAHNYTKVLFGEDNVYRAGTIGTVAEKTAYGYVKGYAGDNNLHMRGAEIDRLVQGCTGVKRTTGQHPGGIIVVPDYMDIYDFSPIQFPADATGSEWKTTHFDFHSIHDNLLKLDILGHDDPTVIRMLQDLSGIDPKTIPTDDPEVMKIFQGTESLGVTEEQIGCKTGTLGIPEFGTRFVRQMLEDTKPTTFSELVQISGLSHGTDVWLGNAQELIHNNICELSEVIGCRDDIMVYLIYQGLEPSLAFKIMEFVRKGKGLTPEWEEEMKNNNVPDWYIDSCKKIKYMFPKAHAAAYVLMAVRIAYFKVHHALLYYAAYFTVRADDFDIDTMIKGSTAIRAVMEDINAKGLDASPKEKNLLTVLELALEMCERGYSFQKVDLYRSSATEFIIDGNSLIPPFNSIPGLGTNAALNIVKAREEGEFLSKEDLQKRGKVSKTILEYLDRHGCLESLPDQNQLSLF

Structure (SMILES)	Potency [1]	Potency [2]	Potency [3]	outcome [4]	outcome [5]	Potency [6]	outcome [7]	Potency [8]	outcome [9]	Potency [10]
O=C1NC(=O)/C(=C/c2ccc3nccnc3c2)S1	inactive	16.5 µM (active)	inactive	inactive	inactive	inactive	–	–	–	–
C[N+](C)(C)CCOP(=O)(O)OP(=O)([O-])OC[C@H]1O[C@@H](n2ccc(N)nc2=O)[C@H](O)[C@@H]1O	inactive	–	inactive	inactive	inactive	inactive	inactive	inactive	inactive	–
CCOC(=O)N1CCN(/[N+]([O-])=N/Oc2ccc([N+](=O)[O-])cc2[N+](=O)[O-])CC1	–	–	inactive	inactive	inactive	–	–	inactive	–	inactive
COc1ccccc1N1CCN(CCN(C(=O)c2ccc(I)cc2)c2ccccn2)CC1	inactive	–	inactive	inactive	inactive	inactive	inactive	–	–	inactive
CSc1ccccc1N1CCN(CCCCCC(=O)NC2CCCc3ccccc32)CC1 (stereo unspecified)	–	–	inactive	inactive	inactive	inactive	inactive	–	–	inactive
Nc1nc(SCc2ccc([N+](=O)[O-])cc2)c2ncn([C@@H]3O[C@H](CO)[C@@H](O)[C@H]3O)c2n1	–	–	inactive	inactive	inactive	–	inactive	inactive	–	inactive
C[N+]1(C)CCC(OC(=O)C(c2ccccc2)c2ccccc2)CC1	inactive	–	inactive	inactive	inactive	inactive	inactive	inactive	inactive	–
COc1ccc2c(c1)CCC1C2CC[C@@]2(C)C1CC[C@@H]2NCCCCCCN1C(=O)CCC1=O (stereo partly specified)	inactive	–	inactive	inactive	inactive	–	inactive	3.69 µM (active)	–	–
COc1cc(SC)ccc1C(=O)N1CCC(Cc2ccccc2)CC1	–	inactive	inactive	inactive	inactive	inactive	inactive	inactive	–	inactive
N=c1ccn2c(n1)O[C@H]1[C@H](O)[C@@H](CO)O[C@H]12	inactive	–	inactive	inactive	inactive	inactive	–	inactive	inactive	inactive
CCOC(=O)C1=C(C)NC(C)=C(C(=O)OCC)C1c1c(F)c(F)c(F)c(F)c1F	–	–	inactive	inactive	inactive	–	–	–	–	inactive
N#C/C(=C\c1ccc(-c2cc(Cl)ccc2Cl)o1)C(=O)Nc1cccc2ncccc12	inactive	inactive	inactive	inactive	inactive	–	–	inactive	–	inactive
Nc1ncnc2c1c(I)cn2[C@@H]1C[C@H](N)[C@@H](O)[C@H]1O	–	–	inactive	inactive	inactive	–	inactive	inactive	–	–
NC(=O)C1=CN(C2OC(COP(=O)(O)OP(=O)(O)OC[C@H]3O[C@@H](n4cnc5c(N)ncnc54)[C@H](OP(=O)(O)O)[C@@H]3O)C(O)C2O)C=CC1 (stereo partly specified)	–	inactive	inactive	inactive	inactive	inactive	inactive	inactive	–	inactive
C#C[C@]1(O)CC[C@H]2[C@@H]3CCC4=Cc5oncc5CC4(C)[C@H]3CCC21C (stereo partly specified)	–	inactive	inactive	inactive	inactive	–	inactive	inactive	–	inactive
O=[N+]([O-])c1ccc2c(c1)S(=O)(=O)C=C2	inactive	–	inactive	inactive	inactive	–	–	1.85 µM (active)	–	–

Structure (SMILES)	Potency [1]	Potency [2]	Potency [3]	outcome [4]	outcome [5]	Potency [6]	outcome [7]	Potency [8]	outcome [9]	Potency [10]
CC[C@@H](C)[C@H]1O[C@]2(CC[C@H]1C)C[C@@H]1C[C@@H](CC=C(C)[C@@H](O[C@H]3C[C@H](OC)[C@@H](O[C@H]4C[C@H](OC)[C@@H](O)[C@H](C)O4)[C@H](C)O3)[C@@H](C)C=CC=C3CO[C@@H]4[C@H](O)C(C)=C[C@@H](C(=O)O1)[C@]34O)O2	–	–	inactive	inactive	inactive	inactive	–	–	–	–
Nc1ncnc2c1ncn2[C@@H]1O[C@H](COP(=O)(O)OP(=O)(O)OP(=O)(O)OP(=O)(O)OC[C@@H]2O[C@H](n3cnc4c(N)ncnc43)[C@@H](O)[C@H]2O)[C@@H](O)[C@H]1O	inactive	–	inactive	inactive	inactive	–	inactive	inactive	–	–
CN1C2CC(OC(=O)[C@H](CO)c3ccccc3)CC1C1OC12 (stereo partly specified)	inactive	–	inactive	inactive	inactive	inactive	inactive	inactive	inactive	–
O=C(CCCCCN1CCN(c2ccccc2-c2ccccc2)CC1)NC1CCCc2ccccc21 (stereo unspecified)	inactive	–	inactive	inactive	inactive	inactive	inactive	–	–	–
CC(=O)/C=C1\C(=O)N(C)c2ccccc21	–	–	inactive	inactive	inactive	inactive	–	–	–	–
O=C(c1ccc(Cl)cc1)N1CCN(c2ccc([N+](=O)[O-])c3ncccc23)CC1	–	–	inactive	inactive	inactive	–	inactive	inactive	inactive	–
CC(C)NC[C@@H](O)c1ccc(O)c(O)c1	–	inactive	inactive	inactive	–	–	–	inactive	inactive	inactive
Cc1cc2c(cc1Cl)N(C(=O)Nc1ccc(Oc3cccnc3C)nc1)CC2	inactive	–	inactive	inactive	inactive	–	inactive	–	–	inactive
Cc1nc2sccn2c(=O)c1CCN1CCC(=C(c2ccccc2)c2ccc(F)cc2)CC1	–	inactive	inactive	inactive	inactive	–	inactive	inactive	inactive	inactive
CC1OC1P(=O)(O)O (stereo unspecified)	–	–	inactive	inactive	inactive	–	inactive	inactive	inactive	inactive
CCN(CC)c1ncnc2c1ncn2[C@@H]1O[C@H](COP(=O)(O)OP(=O)(O)C(Br)(Br)P(=O)(O)O)[C@@H](O)[C@H]1O	–	inactive	inactive	inactive	inactive	inactive	inactive	inactive	inactive	inactive
Nc1ncnc2c1ncn2[C@@H]1O[C@H](COP(=O)(O)CP(=O)(O)OP(=O)(O)O)[C@@H](O)[C@H]1O	–	–	inactive	inactive	inactive	inactive	inactive	inactive	inactive	inactive
Cn1ncc(S(=O)(=O)Cc2ccccc2)c(Br)c1=O	inactive	–	inactive	inactive	inactive	–	–	–	–	inactive
CN(C)CCCO[C@@H]1[C@H]2OC(C)(C)O[C@H]2O[C@@H]1[C@H](O)CO	–	inactive	inactive	inactive	inactive	–	inactive	inactive	inactive	inactive
NS(=O)(=O)C#Cc1ccccc1	–	–	inactive	inactive	inactive	inactive	–	inactive	–	inactive
